Data reported in PubChem BioAssay AID588774 (The Scripps Research Institute Molecular Screening Center, 2011).
The source made the active and inactive calls.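 Rule for the calls: active = target enzyme inhibited at least 50% at a set dose, and selective over every off-target enzyme by a set factor; inactive = weaker inhibition or too little selectivity.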

Legend:
[1] = competitive ABPP of pPAFAH versus proteome hydrolases – biochemical, gel-based, FP-Rh fluorescence, complex proteome, SAR compounds, selectivity assay for pPAFAH inhibitor project, SAR follow-up (AID 588774); details: MW 30 kDa, anti-targets inhibited, at 10 µM;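 for inhibition: 0% = DMSO-only band intensity and 100% = blank gel background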
MW 30 kDa = assay: as above; details: at 10 µM, stronger effect = higher value

SMILES: Cc1cc(N2CCN(C(=O)Oc3ccc(-n4cccc4)cc3)CC2)c2ccccc2n1
- anti-target count [1]: 0
- inhibition (MW 30 kDa): 0% (inactive)

SMILES: COc1ccc(-c2cnn(C(=O)N3CCN(c4cc(C)nc5ccccc45)CC3)n2)cc1
- anti-target count [1]: 8
- inhibition (MW 30 kDa): 79% (inactive)

SMILES: Cc1cc(N2CCN(C(=O)n3ncc(-c4ccc([N+](=O)[O-])cc4)n3)CC2)c2ccccc2n1
- anti-target count [1]: 9
- inhibition (MW 30 kDa): 91% (inactive)

SMILES: Cc1cc(N2CCN(C(=O)Oc3ccc(-c4ccc(Br)cc4)cc3)CC2)c2ccccc2n1
- anti-target count [1]: 0
- inhibition (MW 30 kDa): 0% (inactive)

SMILES: Cc1cc(N2CCN(C(=O)Oc3ccc(C4CCCCC4)cc3)CC2)c2ccccc2n1
- anti-target count [1]: 0
- inhibition (MW 30 kDa): 0% (inactive)

SMILES: Cc1cc(N2CCN(C(=O)n3ncc(-c4ccc(Cl)c(Cl)c4)n3)CC2)c2ccccc2n1
- anti-target count [1]: 8
- inhibition (MW 30 kDa): 93% (inactive)

SMILES: Cc1cc(N2CCN(C(=O)Oc3ccc([N+](=O)[O-])cc3)CC2)c2ccccc2n1
- anti-target count [1]: 2
- inhibition (MW 30 kDa): 0% (inactive)

SMILES: Cc1cc(N2CCN(C(=O)n3oc4cc(Cl)ccc4c3=O)CC2)c2ccccc2n1
- anti-target count [1]: 3
- inhibition (MW 30 kDa): 39% (inactive)

SMILES: O=C(N1CCOCC1)n1oc2cc(Cl)ccc2c1=O
- anti-target count [1]: 6
- inhibition (MW 30 kDa): 78% (inactive)

SMILES: Cc1cc(N2CCN(C(=O)n3ncc(-c4ccccc4)n3)CC2)c2ccccc2n1
- anti-target count [1]: 9
- inhibition (MW 30 kDa): 88% (inactive)

SMILES: Cc1cc(N2CCN(C(=O)Oc3ccc(C4CCCC4)cc3)CC2)c2ccccc2n1
- anti-target count [1]: 0
- inhibition (MW 30 kDa): 0% (inactive)

SMILES: Cc1cc(N2CCN(C(=O)n3ncc(-c4ccc(OC(F)(F)F)cc4)n3)CC2)c2ccccc2n1
- anti-target count [1]: 9
- inhibition (MW 30 kDa): 100% (inactive)

SMILES: O=C(Oc1noc2cc(Cl)ccc12)N1CCCCC1
- anti-target count [1]: 2
- inhibition (MW 30 kDa): 100% (inactive)

SMILES: Cc1cc(N2CCN(C(=O)Oc3ccc(-c4ccccc4)cc3)CC2)c2ccccc2n1
- anti-target count [1]: 0
- inhibition (MW 30 kDa): 0% (inactive)

SMILES: Cc1cc(N2CCN(C(=O)Oc3ccc(C(F)(F)F)cc3)CC2)c2ccccc2n1
- anti-target count [1]: 1
- inhibition (MW 30 kDa): 0% (inactive)

SMILES: O=C(Oc1noc2cc(Cl)ccc12)N1CCOCC1
- anti-target count [1]: 3
- inhibition (MW 30 kDa): 97% (inactive)

SMILES: Cc1cc(N2CCN(C(=O)Oc3noc4cc(Cl)ccc34)CC2)c2ccccc2n1
- anti-target count [1]: 4
- inhibition (MW 30 kDa): 0% (inactive)
